Only a selection was taken, and hits are over-represented in it overall.
CBX7 inh – CBX7 chromodomain binding inhibitors, primary screen, biochemical, AlphaScreen | 66,000 tested, 1.1% active | normalised signal (fraction of DMSO) (no concentration beside the values) | AlphaScreen His6-CBX7 / biotin-H3K27me3 peptide binding; active compounds read low; in the data active means normalised signal below about 0.5
Target sequence (O95931 whole entry, looked up): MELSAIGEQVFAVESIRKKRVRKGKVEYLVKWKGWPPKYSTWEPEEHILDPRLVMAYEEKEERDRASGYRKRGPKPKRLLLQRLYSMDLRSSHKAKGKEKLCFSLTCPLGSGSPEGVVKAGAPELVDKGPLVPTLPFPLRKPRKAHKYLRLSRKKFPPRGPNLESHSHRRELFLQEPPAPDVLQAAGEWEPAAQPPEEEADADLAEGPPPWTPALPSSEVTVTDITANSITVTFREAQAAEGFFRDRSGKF
* hit, by the source's call.

`CC(CCc1ccccc1)NC(=O)CCNS(=O)(=O)c1ccc2c(c1)CCC(=O)N2` (stereo unspecified) gave CBX7 inh 1.08.
`Cc1ccc(S(=O)(=O)c2nc(C)oc2NCc2ccccc2)cc1` gave CBX7 inh 0.997.
Screening COc1ccc(-c2noc(C(c3ccccc3)c3ccccc3)n2)cc1 returned CBX7 inh 1.11.
For COc1ccc(-n2c(-c3ccc(C)cc3)cc3c2CC(C)(C)CC3=O)c(OC)c1 the results were CBX7 inh 0.272*.
`c1ccc(C(c2ccccc2)c2nc(-c3cccnc3)no2)cc1` gave CBX7 inh 0.321*.
Screening CC1CCN(Cc2cc(Cl)c3cccnc3c2O)CC1 returned CBX7 inh 0*.
For Cc1ccnc(Nc2nc(-c3sc(NC(=O)c4ccccc4)nc3C)cs2)c1 the results were CBX7 inh 1.02.
Screening CC(C)c1ccc(C2c3c(-c4ccccc4)n[nH]c3C(=O)N2c2ccccc2)cc1 (stereo unspecified) returned CBX7 inh 0.845.
Screening O=C(Nc1ccc(F)cc1F)C1CCN(S(=O)(=O)c2cnc[nH]2)CC1 returned CBX7 inh 0.83.
CC(C)c1ccc(NC(=O)C2=CCN(S(=O)(=O)c3ccc(F)cc3)CC2)cc1 was read as CBX7 inh 0.912.
`Cc1ccccc1-c1nc(CSCC(=O)N2CCCc3ccccc32)c(C)o1` gave CBX7 inh 0.628.
Screening Cc1csc2ncc(C(=O)N(C)Cc3ccccc3)c(=O)n12 returned CBX7 inh 0.949.
Screening Cc1c(C)n(CC(O)CNc2ccccc2)c2ccccc12 (stereo unspecified) returned CBX7 inh 0.253*.
Screening CCCCCCc1cc(-c2[nH]ncc2-c2ccc(Br)cc2)c(O)cc1OC returned CBX7 inh 0.583.
`O=C(C1CCCN(S(=O)(=O)c2cccnc2)C1)N1CCc2ccccc2C1` (stereo unspecified) gave CBX7 inh 0.978.
Screening COc1ccc(CNc2ccc3c(c2)nc(C)n3Cc2ccccc2)cc1 returned CBX7 inh 0.351*.
`Cc1[nH]c2ccccc2c1CCNC(=O)CCCNS(=O)(=O)c1ccccc1` gave CBX7 inh 1.18.
`CCNc1ccc(Br)cc1-c1nc2ccccc2n(CC)c1=O` gave CBX7 inh 0.271*.
Screening COc1cccc(-c2cc(C(=O)Nc3c(C)nn(Cc4ccc(F)cc4)c3C)no2)c1 returned CBX7 inh 1.03.
For CCN(CC)S(=O)(=O)c1ccc(C(=O)Nc2nnc(C)o2)cc1 the results were CBX7 inh 0.0844*.
Screening N#Cc1nc(COc2ccccc2Cl)oc1NCc1ccc2c(c1)OCO2 returned CBX7 inh 0.879.
COc1cc(Cl)c(S(=O)(=O)NCCc2c(C)[nH]c3ccc(C)cc23)cc1Cl was read as CBX7 inh 0.595.
Screening COC(=O)Cc1nc(Nc2ccc(F)cc2F)c2c(C)c(C)sc2n1 returned CBX7 inh 0.944.
For CC(=O)c1ccc(NC(=O)CSc2nnc(-c3cccnc3)n2Cc2ccccc2)cc1 the results were CBX7 inh 1.05.
Cc1nc2ccccn2c1-c1csc(Nc2ccc(Br)cc2Br)n1 was read as CBX7 inh 0.795.
`N#Cc1nc(COc2ccc(F)cc2)oc1NCCc1ccccc1` gave CBX7 inh 0.564.
For COCc1nnc(NC(=O)c2ccc(S(=O)(=O)N3CCCC3)cc2)o1 the results were CBX7 inh 0.573.
For CCN1CCN(C(c2cccs2)C(C)NC(=O)CC(C)C)CC1 (stereo unspecified) the results were CBX7 inh 1.14.
For Cc1nnc(NC(=O)c2ccc(S(=O)(=O)N(C)C)cc2)o1 the results were CBX7 inh 0.0121*.
Screening CCc1ccc(NC(=O)C2(S(=O)(=O)c3ccc(Cl)cc3)CC2)cc1 returned CBX7 inh 1.09.
For CCN(CC)S(=O)(=O)c1ccc(C(=O)Nc2nc3ccc4nc(C)sc4c3s2)cc1 the results were CBX7 inh 0.933.
Screening COc1cccc(-c2nc(-c3ccccc3)c(-c3cc([N+](=O)[O-])ccc3C)[nH]2)c1OC returned CBX7 inh 0.369*.
Screening COc1cc(C(=O)NCc2nnc(SCC(=O)Nc3ccc(Cl)cc3)o2)cc(OC)c1OC returned CBX7 inh 0.945.
For COc1cccc(-c2nc(-c3cccc(C)c3)no2)c1OC the results were CBX7 inh 1.25.
COc1ccc(Nc2oc(COc3ccccc3F)nc2C#N)cc1 was read as CBX7 inh 1.09.
For Clc1ccc(Nc2nc(-c3ccncc3)cs2)cc1 the results were CBX7 inh 0.998.
Screening COc1ccc(-n2c3c(cc(C(=O)Nc4ccc(OC)cc4OC)c2=O)C(=O)CC(C)(C)C3)cc1 returned CBX7 inh 1.12.
Screening COc1ccc2cc(CCNC(=O)c3c(F)cccc3F)c(=O)[nH]c2c1 returned CBX7 inh 1.04.
For CCCCNC(=O)CCc1nc2ccccc2n(Cc2ccccc2Cl)c1=O the results were CBX7 inh 0.872.
Screening Cc1ccc2c(c1)N(CCC(=O)NCc1ccc3c(c1)OCO3)C(=O)C(C)O2 (stereo unspecified) returned CBX7 inh 0.838.
Screening Cc1cc(C)cc(NC2c3ccccc3C(=O)N2c2ccc(Cl)cc2)c1 (stereo unspecified) returned CBX7 inh 0.994.
`CCCCN(CCCC)S(=O)(=O)c1ccc2[nH]c(=O)cc(C(=O)NCCc3ccccc3)c2c1` gave CBX7 inh 0.97.
`COc1cccc(-c2nn(C)c3sc(C(=O)NCCN4CCOCC4)cc23)c1` gave CBX7 inh 0.818.
CCCCN(CCCC)S(=O)(=O)c1ccc(C(=O)Nc2ccccc2-c2nc3ccccc3[nH]2)cc1 was read as CBX7 inh 1.04.
For COc1ccc2c(c1)nc(C)n2Cc1ccccc1 the results were CBX7 inh 0.972.
Screening Cc1cccc(Nc2nc(-c3c(C)nc4ccccn34)cs2)c1 returned CBX7 inh 1.01.
Screening Cc1noc(C)c1S(=O)(=O)NCc1cccnc1 returned CBX7 inh 0.989.
O=C(NC1CCCC1)C1c2cccn2CC(=O)N1C1CC1 (stereo unspecified) was read as CBX7 inh 1.06.
Cc1cc(N2C(=O)c3ccc(C(=O)N4CCC(C)CC4)cc3C2=O)no1 was read as CBX7 inh 1.03.
O=C(O)c1c[nH]c2ccc(S(=O)(=O)NCc3ccc4c(c3)OCO4)cc2c1=O was read as CBX7 inh 0.477*.
`CCn1c(SCC(=O)Nc2cccc(C)c2)nnc1-c1c[nH]c2ccccc12` gave CBX7 inh 1.14.
CCOC(=O)c1nnn(-c2nonc2N)c1CSc1nc(C)cc(C)n1 was read as CBX7 inh 1.03.
Screening COc1ccccc1CNC(=O)C1CCN(Cc2nc(-c3cccc(Br)c3)oc2C)CC1 returned CBX7 inh 0.956.
`Cc1c(Cl)cccc1Nc1cc(C)c2ccc(O)cc2n1` gave CBX7 inh 1.01.
CN(Cc1ccccc1)c1oc(COc2ccc(F)cc2)nc1C#N was read as CBX7 inh 0.435*.
For Cc1ccc(Nc2c(-c3ccc(N(C)C)cc3)nc3ccc(Cl)cn23)cc1 the results were CBX7 inh 0.934.
For Cc1nn(CC(O)Cn2c(C)c(C)c3ccccc32)c(C)c1Br (stereo unspecified) the results were CBX7 inh 0.436*.
CCN1CCN(CCCNC(=O)CC2Oc3ccccc3NC2=O)CC1 (stereo unspecified) was read as CBX7 inh 1.33.
`COCCN(CCOC)S(=O)(=O)c1ccc(C(=O)Nc2nnc(-c3ccccc3Cl)o2)cc1` gave CBX7 inh 0.265*.
